Measured values: PubChem BioAssay (NCATS)
Inconclusive results are not listed. Entries that show only a call come without a potency. Unmarked numbers belong to inactive results. Active and inactive are the calls of the source. Unless noted, calls follow the shape of the dose curve; as a rule, active = well fitted curve in the direction sought with a large enough effect; inconclusive = small, poorly fitted or top-dose-only effect, or another doubt; inactive = no such curve, though single readings can be large; an effect the other way counts as inactive or inconclusive.

Columns and labels:
[1] = target: Calcium and integrin-binding protein 1 (Homo sapiens) (UniProt Q99828); assay: Primary qHTS for Identification of Calcium Integrin Binding Protein 1 (CIB1) Competitor (AID 1508620); conditions: CIB1-GST / FITC-alphaIIb peptide fluorescence polarization; series mostly up to 57.7 µM;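 also: GST tagged CIB1 binding a fluorescein labelled alphaIIb integrin peptide tracer; top concentration of the series differs between compounds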
Calcium and integrin-binding protein 1 (Homo sapiens), sequence (Q99828 whole entry, looked up): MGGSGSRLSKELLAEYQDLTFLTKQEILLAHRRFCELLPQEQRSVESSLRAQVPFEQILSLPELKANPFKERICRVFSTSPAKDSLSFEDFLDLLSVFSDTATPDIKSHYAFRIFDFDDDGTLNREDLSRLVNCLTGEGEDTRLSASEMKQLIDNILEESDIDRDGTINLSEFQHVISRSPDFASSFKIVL
Outline: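 Fluorescence polarization competition: CIB1-GST (1 uM final) preincubated with compound 15 min at room temperature, then FITC-labeled alphaIIb peptide (100 nM final) added for another 15 min. Polarization read at Ex 480/Em 540.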

[2] = target: Cytochrome P450 2C9 (Homo sapiens) (UniProt P11712); assay: Cytochrome P450 family 2 subfamily C member 9 (CYP2C9) small molecule antagonists: luciferase biochemical (cell-free) qHTS assay (AID 1645842; active = well fitted curve in the direction sought with a large enough effect in the repeat runs; an effect the other way counts as inactive or inconclusive; also: nearly all actives have a fitted effect of over 55% in size; also: potency is read from the fitted curve at half-maximal effect); conditions: P450-Glo CYP2C9 enzyme assay, luciferin luminescence; series mostly up to 57.4 µM
Cytochrome P450 2C9 (Homo sapiens), sequence (P11712 whole entry, looked up): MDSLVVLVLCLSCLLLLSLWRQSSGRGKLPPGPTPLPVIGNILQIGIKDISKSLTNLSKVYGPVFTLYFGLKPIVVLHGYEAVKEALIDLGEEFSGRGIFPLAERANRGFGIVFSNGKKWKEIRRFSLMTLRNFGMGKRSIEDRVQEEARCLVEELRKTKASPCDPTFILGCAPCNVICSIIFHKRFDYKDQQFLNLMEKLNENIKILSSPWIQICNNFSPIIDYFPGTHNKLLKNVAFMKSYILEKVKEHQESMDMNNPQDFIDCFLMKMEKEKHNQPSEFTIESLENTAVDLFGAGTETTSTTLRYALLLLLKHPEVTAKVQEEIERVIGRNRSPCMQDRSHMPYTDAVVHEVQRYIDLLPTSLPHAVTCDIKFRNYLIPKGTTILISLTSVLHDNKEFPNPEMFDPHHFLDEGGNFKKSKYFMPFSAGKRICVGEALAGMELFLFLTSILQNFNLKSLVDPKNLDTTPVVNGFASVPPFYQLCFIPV
Outline: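 Luminescence, after 20 min with luciferin detection reagent, reflected CYP2C9 turnover during a 1 h NADPH-driven reaction at 37C. Enzyme-substrate mix contained 0.4% bovine serum albumin and was preincubated with compound 10 min at room temperature.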

[3] = target: Cytochrome P450 2D6 (Homo sapiens) (UniProt P10635); assay: Cytochrome P450 family 2 subfamily D member 6 (CYP2D6) small molecule antagonists: luciferase biochemical (cell-free) qHTS assay (AID 1645840; active = well fitted curve in the direction sought with a large enough effect in the repeat runs; an effect the other way counts as inactive or inconclusive; also: nearly all actives have a fitted effect of over 55% in size; also: potency is read from the fitted curve at half-maximal effect); conditions: P450-Glo CYP2D6 enzyme, luciferin luminescence, 1 h; series mostly up to 57.4 µM
Cytochrome P450 2D6 (Homo sapiens), sequence (P10635 whole entry, looked up): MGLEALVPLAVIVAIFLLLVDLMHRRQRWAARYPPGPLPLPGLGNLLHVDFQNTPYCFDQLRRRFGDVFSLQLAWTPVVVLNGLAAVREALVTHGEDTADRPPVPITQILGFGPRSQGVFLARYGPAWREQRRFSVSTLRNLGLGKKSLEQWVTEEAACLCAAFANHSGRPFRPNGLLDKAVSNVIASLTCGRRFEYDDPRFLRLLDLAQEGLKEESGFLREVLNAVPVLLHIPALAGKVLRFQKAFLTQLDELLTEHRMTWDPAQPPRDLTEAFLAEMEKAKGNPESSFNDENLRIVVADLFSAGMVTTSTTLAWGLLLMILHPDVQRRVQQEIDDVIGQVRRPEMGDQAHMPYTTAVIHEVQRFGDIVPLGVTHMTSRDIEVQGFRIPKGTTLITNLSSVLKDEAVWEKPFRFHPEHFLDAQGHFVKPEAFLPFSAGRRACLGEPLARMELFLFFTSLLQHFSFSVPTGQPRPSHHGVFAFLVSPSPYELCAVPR
Outline: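 P450-Glo luminescent screen: recombinant CYP2D6 enzyme–proluciferin substrate mix preincubated with compound 10 min at room temperature, then NADPH regeneration added for 1 h at room temperature. Detection reagent added for 20 min; luciferin light read as relative luminescence units.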

[4] = Primary qHTS for inhibitors of nuclear receptor binding SET domain protein 2 (NSD2) in an isogenic RCH-ACV NSD2 p.E1099K mutant (9B) (AID 1645876); conditions: RCH-ACV NSD2 E1099K (9B) viability, CellTiter-Glo, 72 h; series mostly up to 44.9 µM; also: nearly all actives have a fitted effect of over 70% in size; also: potency is read from the fitted curve at half-maximal effect
[5] = Primary qHTS for inhibitors of nuclear receptor binding SET domain protein 2 (NSD2) in an RCH-ACV wild type WT cells (2C) (AID 1645877); conditions: RCH-ACV (leukaemia line) NSD2 WT (2C) viability, CellTiter-Glo, 72 h; series mostly up to 44.9 µM; also: nearly all actives have a fitted effect of over 70% in size; also: potency is read from the fitted curve at half-maximal effect
[6] = target: Cytochrome P450 3A4 (Homo sapiens) (UniProt P08684); assay: Cytochrome P450 family 3 subfamily A member 4 (CYP3A4) small molecule antagonists: luciferase qHTS assay (AID 1645841; active = well fitted curve in the direction sought with a large enough effect in the repeat runs; an effect the other way counts as inactive or inconclusive; also: nearly all actives have a fitted effect of over 45% in size; also: potency is read from the fitted curve at half-maximal effect); conditions: P450-Glo CYP3A4 enzyme assay, luciferin luminescence; series mostly up to 57.4 µM
Cytochrome P450 3A4 (Homo sapiens), sequence (P08684 whole entry, looked up): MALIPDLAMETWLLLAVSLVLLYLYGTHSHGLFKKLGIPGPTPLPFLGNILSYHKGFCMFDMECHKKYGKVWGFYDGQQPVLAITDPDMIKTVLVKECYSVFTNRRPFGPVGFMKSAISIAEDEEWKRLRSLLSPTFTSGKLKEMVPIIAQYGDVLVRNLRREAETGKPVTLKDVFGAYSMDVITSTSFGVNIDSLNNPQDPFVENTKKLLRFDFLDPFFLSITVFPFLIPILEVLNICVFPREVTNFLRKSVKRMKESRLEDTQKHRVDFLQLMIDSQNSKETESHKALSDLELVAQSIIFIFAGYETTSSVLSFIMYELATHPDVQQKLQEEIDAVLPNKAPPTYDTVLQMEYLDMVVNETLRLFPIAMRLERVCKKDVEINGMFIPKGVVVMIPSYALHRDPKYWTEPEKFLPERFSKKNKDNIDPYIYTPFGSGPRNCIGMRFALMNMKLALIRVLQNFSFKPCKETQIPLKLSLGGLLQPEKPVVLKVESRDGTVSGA
Outline: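 P450-Glo CYP3A4 enzyme with proluciferin substrate was preincubated with DMSO-dissolved compounds for 10 min at room temperature. NADPH regeneration solution started a 1 h reaction. Detection reagent stopped it, and luminescence was read after 20 min.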

## NCCCCN(Cc1nc2ccccc2[nH]1)[C@H]1CCCc2cccnc21
[1]
  Potency: inactive
[2]
  Potency: 6.74 µM (active)

## O=C(O)Cn1nnc(-c2ccc(CN(CCCCOc3ccc(CN4CCCC4)cc3)CCc3ccccc3)cc2)n1
[1]
  Potency: inactive
[3]
  Potency: 12 µM (active)
[4]
  Potency: inactive
[5]
  Potency: inactive

## On1ncc(C2CCNCC2)c1-c1cccc(-c2ccccc2)c1
[1]
  Potency: inactive
[2]
  Potency: inactive

## FC(F)(F)c1nnc2c(Sc3ccccc3)nc3ccc(Cl)cc3n12
[1]
  Potency: inactive
[3]
  Potency: inactive
[4]
  Potency: 4.09 µM (active)
[5]
  Potency: 3.65 µM (active)

## FC(F)(F)Oc1ccc(-c2ccc3nnc(C(F)(F)F)n3c2)cc1
[1]
  Potency: inactive
[3]
  Potency: inactive
[4]
  Potency: inactive
[5]
  Potency: inactive

## Nc1nc(COC(=O)c2ccc([N+](=O)[O-])cc2)nc(Nc2ccccc2)n1
[1]
  Potency: inactive
[3]
  Potency: inactive
[2]
  Potency: 21.3 µM (active)
[4]
  Potency: inactive
[5]
  Potency: inactive

## NC(N)=NCCC[C@H](NC(=O)c1sccc1NS(=O)(=O)c1cccc2nsnc12)C(=O)O
[1]
  Potency: inactive
[3]
  Potency: inactive
[4]
  Potency: inactive

## Cc1cc(OCCN2CCOCC2)nn1-c1ccc2ccccc2c1
[1]
  Potency: inactive
[3]
  Potency: 5.35 µM (active)
[4]
  Potency: inactive

## N#Cc1cccc(-c2nc(-c3cccnc3)no2)c1
[1]
  Potency: inactive
[3]
  Potency: 2.62 µM (active)
[2]
  Potency: 4.65 µM (active)
[4]
  Potency: inactive
[5]
  Potency: inactive

## CC(C)[C@@](O)(c1ccc2cc(OC(F)F)c(OC(F)F)cc2c1)c1cn[nH]n1
[1]
  Potency: inactive
[2]
  Potency: 1.07 µM (active)

## CCNC(=O)C1CC(F)(c2ccc(CN3CCCC3)c(F)c2)C1 (stereo not given)
[1]
  Potency: inactive
[6]
  Potency: inactive
[2]
  Potency: inactive
[4]
  Potency: inactive
[5]
  Potency: inactive

## Cc1ccc(-c2c(-c3nn(C)c4ncnc(N5CCC(N6CCCCC6)C5)c34)cnn2C)cc1 (stereo not given)
[1]
  Potency: inactive
[6]
  Potency: 0.12 µM (active)
[2]
  Potency: 19 µM (active)
[4]
  Potency: inactive

## O=C(OC(C(F)(F)F)C(F)(F)F)N1CCN(Cc2cccc(Oc3ccccc3)c2)CC1
[1]
  Potency: inactive
[2]
  Potency: 19 µM (active)

## CCC(C)C(N)C(=O)NCCN1CCOCC1 (stereo not given)
[1]
  Potency: inactive
[3]
  Potency: inactive
[2]
  Potency: inactive
[4]
  Potency: inactive
[5]
  Potency: inactive

## COc1cnc(-c2ccc(Cn3c(CC(C)(C)C(=O)O)c(SC(C)(C)C)c4cc(OC[C@@H]5Cc6ccccc6N5C(C)=O)ccc43)cc2)nc1
[1]
  Potency: inactive
[2]
  Potency: 12 µM (active)

## CC(C)(C)NS(=O)(=O)c1ccc(-c2ccc3[nH]nc(N)c3c2)cc1
[1]
  Potency: inactive
[2]
  Potency: 13.5 µM (active)

## CN1C(=O)N(c2cc(Cl)cc(Cl)c2)C(=O)[C@@]1(C)Cc1ccc(Br)cc1
[1]
  Potency: inactive
[2]
  Potency: 3.38 µM (active)

## O=C(NC1Cc2ccccc2N(C[C@@H](O)CO)C1=O)c1cc2cc(Cl)sc2[nH]1 (stereo not given in full)
[1]
  Potency: inactive
[2]
  Potency: 21.3 µM (active)

## COc1cc(Nc2nc3c(s2)CCCC3c2ccccc2)ccc1-n1cnc(C)c1 (stereo not given)
[1]
  Potency: inactive
[3]
  Potency: 0.275 µM (active)
[4]
  activity change, negative = viability loss: -1.48% [at 9.23 µM]
[5]
  outcome: inactive [at 9.23 µM]

## O=C(c1ccc(Cl)c([N+](=O)[O-])c1)N1CCN(c2ccccc2F)CC1
[1]
  Potency: inactive
[3]
  Potency: inactive
[2]
  Potency: 2.68 µM (active)
[5]
  Potency: 16.3 µM (active)

## CCCSc1nc(NC2CC2c2ccc(F)c(F)c2)c2nnn(C3CC(OCCO)C(O)C3O)c2n1 (stereo not given)
[1]
  Potency: inactive
[2]
  Potency: 3.79 µM (active)

## CCC1(O)CC2c3cc(OC)c(OC)cc3CCN2CC1CC(C)C (stereo not given)
[1]
  Potency: inactive
[2]
  Potency: inactive
[4]
  Potency: inactive
[5]
  Potency: inactive

## Cc1cc(CNC(=O)c2cc(C(=O)NCc3ccc(F)c(C)c3)ncn2)ccc1F
[1]
  Potency: inactive
[2]
  Potency: inactive
[4]
  Potency: inactive
[5]
  Potency: inactive

## O=C(Nc1cc(-c2ccccc2)nn1-c1ccccc1)c1ccc([N+](=O)[O-])cc1
[1]
  Potency: inactive
[2]
  Potency: 1.51 µM (active)
[4]
  Potency: inactive
[5]
  Potency: inactive
